The results in this text go back to PubChem BioAssay (NCI).

This is part of a sample that, as a whole, favours compounds with a hit. Of some 83,000 tested, about 20% had one in any assay.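 Percent growth is the endpoint: 0 to 100 indicates growth inhibition (40 means 60% inhibition), 0 means no net growth, and negative values indicate cell death.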 Values without a mark were called inactive. Active and inactive are the calls of the source. How the source made its calls: active means growth percent below 10; inactive means the rest.

This test deals with HL-60(TB) leukemia. As to the kind of experiment: NCI-60 one-dose screen, 48 h (100 = growth as untreated, 0 = no growth, -100 = all killed). Conditions: 10 µM unless noted.
As to `COc1ccc(-c2cnc(-c3ccc(Cl)cc3)[nH]2)cc1OC`, the growth is 91.2%.

Regarding `C#Cc1ccc(NC(=O)Cc2ccc(/C=C/C(=O)c3nccn3C)cc2)cc1`, the growth was 16.5%.

`N/C(=N\c1nc2ccccc2s1)NC(=O)Nc1cccc2ccccc12`: the growth was -26.8% (active).

Consider `CCCCCCCCC(C)C(=O)N1CCCC1C(=O)N1C(CC(=O)CC)CC(C)CC1C(=O)NC(C)C(=O)NC(C)(C)C(=O)NC(C)(C)C(=O)NC(C(=O)NC(C)C(=O)NC(C)(C)C(=O)NC(C)(C)C(=O)NC(C)CN(C)CCO)C(C)CC` (centres undefined), for which the growth was -51.8% (active).
